# Measured values from the supplement of paper PMC12494721.
# Where a name gives a salt, the structure may show the parent alone.
# Legend:
# Conditions in all cases: incubation time: 27 h, anaerobic, 37 °C;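 for the amine columns active = adjusted P below 0.05 in both replicates with a change the same way and a mean fold change under 0.8 or over 1.25; inactive = the rest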
# [1] = test system: Clostridium sporogenes DSM 1664; assay: growth (OD595) fold change vs plate DMSO controls (fold change (ratio)); higher = more growth
# Summary of the method: (§1)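 Growth is expressed as the fold change relative to the median of the DMSO control wells on each plate. Cultures in mGAM were grown anaerobically in 96-well plates for 27 h at 37 °C, shaken, and read at 595 nm. Readings were blank-subtracted, corrected for compound background with 20 µM compound solutions in water, and converted to OD with a calibration factor of 5. Fold changes above 1.5 were set to NA, and each value is the mean of 2 biological replicates.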
# Escherichia coli IAI1 [2] = assay: as above
# Summary of the method: as §1
# [3] = test system: Klebsiella aerogenes DSM 30053; assay: as above
# Summary of the method: as §1
# [4] = test system: Ruminococcus gnavus DSM 108212; assay: as above
# Summary of the method: as §1
# [5] = test system: Klebsiella aerogenes DSM 30053; assay: fold change of Histamine concentration vs plate DMSO controls (fold change (ratio)); higher = more amine produced, active = hit call of the paper (significant change in both replicates, either direction)
# Summary of the method: (§2)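 Anaerobic mGAM cultures of four gut bacterial strains were grown at 37 °C for 27 h in 80 µL wells, starting at OD 0.1 before 1:1 dilution. Compounds were at 20 µM final (sweeteners 50 µM). Whole cultures were extracted with cold acetonitrile/methanol containing 0.1% formic acid and centrifuged. Amines were quantified by LC–triple-quadrupole MS (dynamic MRM) against external calibration curves and drift-corrected within batch. Each value is the fold change versus plate DMSO controls, averaged over 2 biological replicates.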
# [6] = test system: Clostridium sporogenes DSM 1664; assay: fold change of Tryptamine concentration vs plate DMSO controls (fold change (ratio)); higher = more amine produced, active = hit call of the paper (significant change in both replicates, either direction)
# Summary of the method: as §2
# [7] = test system: Ruminococcus gnavus DSM 108212; assay: as above
# Summary of the method: as §2
# Escherichia coli IAI1 [8] = assay: fold change of Putrescine concentration vs plate DMSO controls (fold change (ratio)); higher = more amine produced, active = hit call of the paper (significant change in both replicates, either direction)
# Summary of the method: as §2
# [9] = test system: Klebsiella aerogenes DSM 30053; assay: as above
# Summary of the method: as §2
# Escherichia coli IAI1 [10] = assay: fold change of Cadaverine concentration vs plate DMSO controls (fold change (ratio)); higher = more amine produced, active = hit call of the paper (significant change in both replicates, either direction)
# Summary of the method: as §2
# [11] = test system: Klebsiella aerogenes DSM 30053; assay: as above
# Summary of the method: as §2
# [12] = test system: Ruminococcus gnavus DSM 108212; assay: fold change of 2-Phenylethylamine concentration vs plate DMSO controls (fold change (ratio)); higher = more amine produced, active = hit call of the paper (significant change in both replicates, either direction)
# Summary of the method: as §2
Compound,growth [1],growth (Escherichia coli IAI1 [2]),growth [3],growth [4],fold change of Histamine concentration [5],fold change of Tryptamine concentration [6],fold change of Tryptamine concentration [7],fold change of Putrescine concentration (Escherichia coli IAI1 [8]),fold change of Putrescine concentration [9],fold change of Cadaverine concentration (Escherichia coli IAI1 [10]),fold change of Cadaverine concentration [11],fold change of 2-Phenylethylamine concentration [12]
CCCCCCNC(=O)n1cc(F)c(=O)[nH]c1=O [Carmofur] (20 µM),0.985,0.886,0.963,0.862,0.726 (active),0.872 (inactive),0.983 (inactive),0.508 (active),0.936 (inactive),0.91 (inactive),0.974 (inactive),1.01 (inactive)
CC(C)(C)NC[C@H](O)c1ccc(O)c(CO)c1 [Levalbuterol hydrochloride] (20 µM),0.932,0.976,1.01,0.865,0.991 (inactive),0.99 (inactive),0.89 (inactive),1.24 (inactive),0.996 (inactive),0.974 (inactive),0.994 (inactive),0.861 (inactive)
Clc1ccccc1C(c1ccccc1)(c1ccccc1)n1ccnc1 [Clotrimazole] (20 µM),0.97,0.974,0.998,0.513,0.999 (inactive),0.977 (inactive),0.887 (inactive),0.997 (inactive),1.02 (inactive),0.955 (inactive),1.01 (inactive),0.929 (inactive)
CO[C@H]1/C=C/O[C@@]2(C)Oc3c(C)c(O)c4c(O)c(c(/C=N/N5CCN(C6CCCC6)CC5)c(O)c4c3C2=O)NC(=O)/C(C)=C\C=C\[C@H](C)[C@H](O)[C@@H](C)[C@@H](O)[C@@H](C)[C@H](OC(C)=O)[C@@H]1C [Rifapentine] (20 µM),0.0116,0.42,0.784,0.198,0.572 (active),0.0208 (active),0.145 (active),0.829 (inactive),0.583 (active),1.92 (active),1.06 (inactive),0.128 (active)
CC(C)Cn1cnc2c(N)nc3ccccc3c21 [Imiquimod] (20 µM),1.1,0.977,1.02,0.323,0.998 (inactive),0.888 (inactive),0.149 (active),0.988 (inactive),1.02 (inactive),1.04 (inactive),1 (inactive),0.162 (active)
CC(=O)Nc1ccc(OCC(O)CNC(C)C)cc1 (centres undefined) [Practolol] (20 µM),0.924,1.01,1,1.17,1.03 (inactive),1.05 (inactive),1.04 (inactive),1.04 (inactive),0.993 (inactive),0.999 (inactive),1.01 (inactive),1.02 (inactive)
Cc1cn([C@H]2C=C[C@@H](CO)O2)c(=O)[nH]c1=O [Stavudine] (20 µM),0.967,0.807,0.99,0.994,1.04 (inactive),0.97 (inactive),1.01 (inactive),0.927 (inactive),1.04 (inactive),1.21 (inactive),0.991 (inactive),1.02 (inactive)
CC1(C)O[C@@H]2C[C@H]3[C@@H]4CCC5=CC(=O)C=C[C@]5(C)[C@H]4[C@@H](O)C[C@]3(C)[C@]2(C(=O)CO)O1 [Desonide] (20 µM),0.99,1.02,1.01,1.21,1.05 (inactive),1.18 (inactive),1.14 (inactive),0.903 (inactive),0.991 (inactive),0.893 (inactive),0.997 (inactive),1.23 (inactive)
Nc1cc(C(Cl)=C(Cl)Cl)c(S(N)(=O)=O)cc1S(N)(=O)=O [Clorsulon] (20 µM),1.04,0.963,0.957,0.922,1.15 (inactive),0.998 (inactive),1.02 (inactive),1.02 (inactive),1.03 (inactive),0.981 (inactive),0.978 (inactive),1.01 (inactive)
CCCCCCCCc1c(CC)nc2ncnn2c1N (20 µM),1.11,1.05,1.04,1.16,0.991 (inactive),1.03 (inactive),0.997 (inactive),1.01 (inactive),1.01 (inactive),1.04 (inactive),1.01 (inactive),0.968 (inactive)
CC(/C=C1\SC(=S)N(CC(=O)O)C1=O)=C\c1ccccc1 [Epalrestat] (20 µM),1.15,0.964,1.05,0.896,1.05 (inactive),1.01 (inactive),1.16 (inactive),1.14 (inactive),0.992 (inactive),0.932 (inactive),1.12 (inactive),1.44 (inactive)
CCOc1cc(N)c(Cl)cc1C(=O)NCC1CN(Cc2ccc(F)cc2)CCO1 (centres undefined) [Mosapride] (20 µM),1.14,0.963,0.978,1.08,1.05 (inactive),1.03 (inactive),0.938 (inactive),0.985 (inactive),1.02 (inactive),0.998 (inactive),0.992 (inactive),0.936 (inactive)
